# Data taken from the supplement of paper PMC6555819.
# System: VDR:RXRa (NR concentration 270 nM, RXRa partner concentration 90 nM)
# Assay: PBM binding z-score (relative to random genomic background probes); higher = stronger binding; sequences stand for … in GC…GCGATTGACAGCGTAGAATGAAGG
# Procedure: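 Protein-binding microarray (Agilent 4x180K custom design, double-stranded 60-nt probes: 5' GC cap, 34-nt variable region, 24-nt constant primer region; full probe sequence given). Purified or IVT nuclear receptor:RXRα heterodimers (3:1 NR:RXRα, mostly 270:90 nM) or homodimers were incubated for 1 h in PBS with 2% milk and no ligand, then detected with Alexa488 antibodies. Fluorescence from o1-orientation probes (~5 replicates averaged) was converted to z-scores against 500 random hg19 background probes. Variable regions are seed direct-repeat (DR0–DR5) sites, all their single-nucleotide variants and half-site ablations.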
row,Sequence,PBM binding z-score
1,CCGAGTAGGTTATGGCGCATTCAGGCAACGGTGA,-0.266
2,AGAATGAGGTTATTAAAATCAGGGAATTGCGGTC,0.984
3,TTACCAAGGTGAGTTGAGGTCGTTGATCCAACTC,4.05
4,GCTTACGGGTCAAACGTTATAGCATGAATAGAAT,3.74
5,TTTACAGGGTCAAAGGCCAGAGTACGAATGTCGA,4.79
6,ACTCGGAGGACAAAGGTCATAGCTACGCCAGTGA,4.68
7,GCTGCTAGGTCAGGTTGTTCAGCTAACGGGTACG,0.65
8,TCATTTAGGTAATACAGGTGAAAGTCGGCATCTA,1.18
9,CCTTACGGGTCCAGGTTATAGCACGGGTGGTACG,-0.152
10,ATCTCTAGGCAAAAGTTCAGTGAATCCCGAGGAT,0.715
11,ATCTCTAGGTAAAGTTCAATGAAAGATCGATAGA,2.5
12,CCGACCGGGGCAAGGTTACCATAACGCACAGCCA,0.334
13,TCGAGTCGGTTAGTCGGGGCATTCAGCCAACATA,0.217
14,AGAAAGAGGTTATTAAGATCAGGGAATTGCGGTC,2.57
15,TCGCGGAGGACACGAAAGGTCAGAGCTCGACATC,3.13
16,TTACCAAGGTGAACGTCGTTGATCCCTCTGTAGA,0.322
17,AGAATGAGGTTACCAAAGATCAGGGCAACGCTTG,1.69
18,CCAGACAGGTGGGAAGGTAACTCAGCCTCGATTA,-0.285
19,ATTTCTAGGTAACAAGTTCAGTGAAAGAGAGGAC,2.56
20,ACTTACGGGTCCACGAGGTTATAGCACGCGTATA,3.52

row,Sequence,PBM binding z-score
1,CGTCAAAGTTCAACTAAGGTAACGTTAAGCACGC,4.69
2,ATCGAAAGGTTGTGAGGTGAGTATACAGAAAGGC,0.652
3,CGAACTAGGTCATCCAGGACAGAGAATACATTGA,4.48
4,GAAACGAGGGCAAGTTGATAGCAGAGTTTGATGG,1.51
5,TAGCCTAGGTAATGCGGGCCAGTATAGTGTCGGC,-0.839
6,TCAAATAGGTAAAAGGTGAAAGTCGGTGTGGTAA,1.79
7,TCATATAGGTAAAAGGTGAAAGTGGGTGTGGTAA,2
8,AGAACGAGGGCCCGCTGAGTTGATAGCAGAGTAG,-1.03
9,ATATGTAGGTTATCGGGTCACTCAGTTTGCGCAT,5
10,CCTCGGAGGACAACAGGAGGTCAGAACTGCCAGA,1.67
11,TCATATAGGCAAAAGGTGAAAGTCGGTGTGGTAA,1.05
12,CCTAGCAGGCCAATCTGGGTCACACAAGGCTTGA,1.09
13,TCATATAGGTATAGGTGAAAGTCGAACGATATGA,0.632
14,TCTTTTAGATCAAGCAGGTTAAGAAAGCCTGAGT,0.762
15,CTTGAAAGGTCGTGCTCAGGTGAGTATACCAAAC,3.55
16,AATACAGGGTCATCGTAGGCCGGAGTACGCACAG,4.89
17,CGTCCAAGGTCAAGGTCAGTGATAGAGACTCGAA,4.95
18,ACTAGTTGGGCAGCTGAGGTCACACACAATTCGG,3.72
19,CCTAGCGGGCCAGGGTCACTCAAGCATTTCGCTT,2.36
20,CAAACTAGGTCACAGACGTCAAAGTCCGTGCGTA,3.26
